# RORgamma inh – blocks mouse ROR gamma transcriptional activity. actives 5.4% (n = 310,000). Drosophila S2 Gal4-RORgamma UAS-luciferase reporter, 20 h. AID 2551. P51450. Potency, µM (doses to about 53.6 µM), for inactives: at the top dose activity change, negative = inhibition, actives largely listed as inhibitors; further: potency means the concentration at half of the fitted maximal effect; nearly all actives have a fitted effect of over 60% in size
# Target sequence (P51450 whole entry, looked up, the tested form may be a part): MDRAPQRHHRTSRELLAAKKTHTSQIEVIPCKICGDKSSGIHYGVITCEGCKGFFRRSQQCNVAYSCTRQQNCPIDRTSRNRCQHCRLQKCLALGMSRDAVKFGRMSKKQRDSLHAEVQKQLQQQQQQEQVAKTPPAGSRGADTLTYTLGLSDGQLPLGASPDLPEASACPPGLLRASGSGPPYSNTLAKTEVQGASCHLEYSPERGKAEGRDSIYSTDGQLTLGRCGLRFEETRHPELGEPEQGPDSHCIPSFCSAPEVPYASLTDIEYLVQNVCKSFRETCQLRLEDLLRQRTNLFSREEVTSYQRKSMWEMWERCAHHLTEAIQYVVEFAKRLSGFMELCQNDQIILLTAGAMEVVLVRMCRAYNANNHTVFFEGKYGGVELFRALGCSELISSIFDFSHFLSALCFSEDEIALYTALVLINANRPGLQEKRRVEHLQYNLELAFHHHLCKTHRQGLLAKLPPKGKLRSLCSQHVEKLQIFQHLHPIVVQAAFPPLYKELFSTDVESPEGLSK
#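 Drosophila Schneider cells stably carrying a metallothionein-driven Gal4 DBD–ROR gamma fusion and a UAS-Photinus luciferase reporter were exposed to compound for 1 hr, then induced with copper sulfate (700 uM final) for 20 hr at ambient temperature before luminescence reading.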
# VP16 counter – Gal4-VP16 reporter inhibition counter-screen; Drosophila S2 Gal4-VP16 UAS-luciferase, luminescence, 20 h; AID 2546; Potency, µM (top dose mostly 53.6 µM), for the others: top-dose activity, negative = inhibition, most hits filed as inhibitors; actives 3.5% (n = 310,000);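 further: Gal4-VP16 expression switched on by copper sulfate through the metallothionein promoter; potency means the concentration at half of the fitted maximal effect; nearly all actives have a fitted effect of over 50% in size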
# TSHR antagonist – antagonists of human thyroid stimulating hormone receptor; P16473; TSHR-expressing cells, TSH-stimulated cAMP HTRF, 2 h; hits give low values; activity change, negative = inhibition, % at 11.5 µM; actives 0.2% (n = 330,000); AID 504810;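 active means activity change below a set negative limit, meaning inhibition stronger than a set level, cut at about -70% in these data; inconclusive means activity change between two set negative limits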
#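 Read-out is FRET at 665 nm (cryptate excitation 337 nm) from a cryptate-tagged anti-cAMP antibody, competed by cell cAMP against cAMP-d2. Compounds are tested on freshly harvested TSHR cells challenged with 4nM TSH (EC80) for 2 hours at 37 deg C.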
# B2AR arrestin – beta2AR (human) beta-arrestin recruitment activity | actives 0.02% (n = 330,000) | beta-arrestin recruitment to beta2AR, cell-based reporter | AID 492947 | Potency, µM (titrated, usually from 46.1 µM), inactives show at the highest dose activation, most hits filed as activators;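 further: potency means the concentration at half of the fitted maximal effect; 0% = DMSO controls and full agonism = EC100 isoproterenol or metaproterenol; nearly all actives have a fitted effect of over 65% in size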
# ELG1 DNA repair – blocks ELG1-dependent DNA repair in HEK293T cells; HEK293T ELG1-luciferase reporter, luminescence, 16 h; DNA damage induced by 5-fluorouridine; Potency, µM (series often up to 46.1 µM), for inactives: top-dose activity change, negative = inhibition, usual class: inhibitors; actives 2.3% (n = 330,000); further: potency means the concentration at half of the fitted maximal effect; nearly all actives have a fitted effect of over 55% in size
#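 Quantitative HTS, concentration-response format. 2,000 cells/well co-treated with 5-fluorouridine and compound, 16 hr in 5% CO2 at 37 °C; ONE-Glo luminescence read after 30 min.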
# Numbers without * were called inactive; ? = inconclusive; · = not tested or not shown; [ ] = dose if it differs, or a comment. Rows were chosen to be rich in hits. Some 7.5% of all compounds tested hit in one or more screens of this group. Unless noted, the call rests on the fitted dose curve; in most records, active means well fitted curve in the direction sought with a large enough effect; inconclusive means small, poorly fitted or top-dose-only effect, or another doubt; inactive means no such curve, though single readings can be large; an effect the other way counts as inactive or inconclusive. Unless noted, on the % scale 0 is the no-effect control and ±100 the full control effect.
SMILES,RORgamma inh,VP16 counter,TSHR antagonist,B2AR arrestin,ELG1 DNA repair
O=C(Nc1cc([N+](=O)[O-])ccc1F)C1CCN(S(=O)(=O)c2cccs2)CC1,·,·,-6,0%,-21%
Cc1ccc(C(=O)c2cn(Cc3ccc(Cl)cc3)c3nc(C)ccc3c2=O)cc1,·,·,3,-1%,·
CC(C)[C@H](NC(=O)OC(C)(C)C)c1nnc(SCC(=O)Nc2ccc(Br)cc2)o1,2.5µM*,32µM*,-38,-1%,5%
COc1cccc(/C=C2\SC(=S)N(CCCC(=O)N3CCCCC3)C2=O)c1,4.5µM*,13µM*,-5,-1%,4%
O=C(CCc1nc2ccccc2c(=O)[nH]1)Nc1cc(C(F)(F)F)ccc1N1CCCC1,·,·,17,-1%,6%
CCCNC(=O)OC[C@@H]1O[C@H](CCO/N=C(\C)CCN2CCCc3nc(C)c(C)cc32)C=C[C@@H]1Oc1ccc(OC)cc1,-12%[10 µM],7%[10 µM],·,·,·
CC(=O)c1cccc(NC(=O)NCCc2ccc(Cl)cc2)c1,31%,1%,-9,0%,6%
COc1ccc(O[C@H]2C=C[C@@H](c3ccccc3)O[C@H]2CO/N=C(/C)CCC(=O)OC[C@@H]2O[C@H](c3ccccc3)C=C[C@@H]2Oc2ccc(OC)cc2)cc1,26%[10 µM],-3%[10 µM],·,·,·
CCN(CC)c1ccc(NC(=O)c2ccco2)cc1,?,?,-11,0%,?
CC(C)(C)OC(=O)NCCCC[C@H](NC(=O)c1nc[nH]c1C(=O)NC1CCN(C(=O)OC(C)(C)C)CC1)C(=O)OC(C)(C)C,11µM*,?,-13,4%,16µM*
CS(=O)(=O)c1ccc(S(=O)CC(=O)OCc2ccccc2)c([N+](=O)[O-])c1 (centres undefined),4.5µM*,4.5µM*,12,0%,?
CC(C)CCC[C@@H](C)[C@H]1CC[C@H]2[C@@H]3CC=C4CC(O)CC[C@]4(C)[C@H]3CC[C@]12C (some centres undefined),5%,3%,·,·,·
CC[C@H](C)[C@H](NC(=O)[C@H](CCC(=O)O)NC(=O)[C@@H](N)CO)C(=O)N[C@@H](CCC(N)=O)C(=O)N[C@@H](CC(C)C)C(=O)N[C@@H](CCSC)C(=O)N[C@@H](Cc1cnc[nH]1)C(=O)N[C@@H](CC(N)=O)C(=O)N[C@@H](CC(C)C)C(=O)NCC(=O)N[C@@H](CCCCN)C(=O)N[C@@H](Cc1cnc[nH]1)C(=O)N[C@@H](CC(C)C)C(=O)N[C@@H](CC(N)=O)C(=O)N[C@@H](CO)C(=O)N[C@@H](CCSC)C(=O)N[C@@H](CCC(=O)O)C(=O)N[C@@H](CCCNC(=N)N)C(=O)N[C@H](C(=O)N[C@@H](CCC(=O)O)C(=O)N[C@@H](Cc1c[nH]c2ccccc12)C(=O)N[C@@H](CC(C)C)C(=O)N[C@@H](CCCNC(=N)N)C(=O)N[C@@H](CCCCN)C(=O)N[C@@H](CCCCN)C(=O)N[C@@H](CC(C)C)C(=O)N[C@@H](CCC(N)=O)C(=O)N[C@@H](CC(=O)O)C(=O)N[C@H](C(=O)N[C@@H](Cc1cnc[nH]1)C(=O)N[C@@H](CC(N)=O)C(=O)N[C@@H](Cc1ccccc1)C(=O)O)C(C)C)C(C)C,9%,-7%,·,·,·
Cn1c(SCC(=O)N/N=C/c2ccc([N+](=O)[O-])s2)nnc1-c1ccc(Cl)cc1,?,18µM*,-12,9%,?
CCCN1CNc2c(c(=O)[nH]c(=S)n2CCc2ccccc2)C1,-9%,-2%,33,0%,-14%
Cc1ccc(N2CCN(C(=O)c3nn(C)c4c3CS(=O)(=O)c3ccccc3-4)CC2)c(C)c1,34%,-20%,1,0%,-26%
CCCCn1c(CNC(=O)CC)nc2ccccc21,-30%,3%,6,0%,5%
COc1ccc(CC(=O)N(Cc2ccccc2)c2ccccc2)cc1S(=O)(=O)N1CCOCC1,-44%,-5%,-17,-1%,16µM*
Oc1ccc(CNc2ccccc2)c2cccnc12,16µM*,0.79µM*,-9,0%,-3%
O=C(Nc1cccc(O)c1)c1cc(-c2ccc3c(c2)OCO3)on1,4µM*,1.4µM*,26,0%,?
CCOC(=O)CNC(=O)c1ccc(Cl)s1,4%,12%,36,0%,4%
C/C(N)=C(/C#N)C(=O)CSc1nc2ccccc2c(=O)n1Cc1ccc(C)cc1,2.5µM*,4µM*,-4,-1%,?
Cc1cccc(NCC(=O)N/N=C\c2cccn2C)c1,-11%,7%,9,0%,14%
COC(=O)c1c(-c2ccc(C)cc2)csc1NC(=O)Cc1ccc(OC)c(OC)c1,7%,?,-19,-1%,?
Cc1cccc(N2CCN(CC(=O)Nc3ccc(S(=O)(=O)N4CCOCC4)cc3)CC2)c1C,31%,?,-13,-1%,15µM*
SMILES,RORgamma inh,VP16 counter,TSHR antagonist,B2AR arrestin,ELG1 DNA repair
FC(F)(F)c1ccc(NC(=S)NC2CCCCC2)cc1,4.5µM*,?,-37,0%,-2%
c1cncc(-c2nccc(-n3ccnc3)n2)c1,0%,-5%,·,·,·
CCC(=O)NC(c1ccc(Cl)cc1Cl)c1ccc2cccnc2c1O (centres undefined),-1%[1.91 µM],?,-5,0%,?
CN(C)c1nc(NCc2ccccc2)nc(N/N=C/c2cccc(Br)c2)n1,3.5µM*,11µM*,-16,4%,?
O=C(NC(=S)NCCC1=CCCCC1)c1ccco1,4.5µM*,?,-10,8%,?
CCOc1ccccc1N1CCN(c2nc3ccccc3nc2C(C#N)C(=O)OC(C)C)CC1 (centres undefined),21%,2%,-5,0%,-1%
Cc1cc(C(=O)c2ccccc2)c(NC(=O)CN2CCOCC2)s1,-1%,-8%,3,0%,7%
Cc1cc2c(nc1C)CCCN2C[C@H](C)O/N=C1/[C@H]2O[C@@H]2[C@@H](O)[C@H]2[C@H]1CCn1c(=O)n(-c3ccccc3)c(=O)n12,-20%[10 µM],-5%[10 µM],·,·,·
CC(C)Cc1ccc(C(C)C(=O)Nc2ccc(O)cc2)cc1 (centres undefined),?,18µM*,-30,0%,?
CN(C)S(=O)(=O)c1cccc(N=C2SCCN2Cc2ccccc2)c1,27%,?,-12,4%,18µM*
CC1=CC(C)(C)n2c(O)c(N=NC(N)=S)c3c(C)ccc1c32,4.5µM*,2.5µM*,-39,0%,4%
S=C(NCc1ccncc1)Nc1cccc(Cl)c1,15%,0%,-3,0%,2%
CC(=O)NC(=S)Nc1cccc2c(C)cc(C)nc12,1.6µM*,11µM*,-18,-1%,5%
CN1CCN(c2nc(-c3cccnc3)nc3ccccc23)CC1,-12%,-26%,·,0%,?
O=C(c1ccc2c(=O)n(Cc3ccccc3)c(=S)[nH]c2c1)N1CCCC1,11µM*,?,-7,0%,-6%
Cc1cc(F)c(Nc2ncnc3cc(OCc4ccccc4)ccc23)cc1O,0%,-4%,·,·,·
COc1ccc(OCC(=O)NC2CCCN(Cc3ccc(Cl)cc3)C2)cc1 (centres undefined),0%,-2%,16,-1%,8.2µM*
CCOC(=O)c1c(NC(=O)/C=C/C(=O)O)sc(C)c1-c1ccc(C(C)(C)C)cc1,11µM*,?,?,0%,12µM*
CC1CC=CC2C1C(=O)N(Cc1ccccc1)C2c1ccc2ccccc2c1Br (centres undefined),?,22µM*,·,·,·
O=S(=O)(c1ccccc1)N1CCC2(CC1)CN(c1ncccn1)C2,-17%,9%,·,·,·
CCOC(=O)Cc1csc(NC(=O)Nc2cccc(Cl)c2)n1,40%,4%,-10,-1%,-19%
O=C(CSc1nnnn1C1CCCC1)Nc1cccc(NC(=O)c2ccco2)c1,36%,-5%,-10,0%,-15%
